Some test systems named below: NCI-H23 lung; NCI-H226 lung; NCI-H322M lung; HOP-62 NSCLC; NCI-H460 lung; HOP-92 NSCLC; NCI-H522 lung; 786-0 renal; COLO 205 colon; DU-145 prostate; K-562 leukemia; MALME-3M melanoma; MDA-MB-231 breast; RXF 393 renal; SF-268 CNS; SF-295 CNS; SF-539 CNS; UACC-257 melanoma; M14 melanoma; A549/ATCC NSCLC.
Assay in all cases: NCI-60 one-dose screen, 48 h (100 = growth as untreated, 0 = no growth, -100 = all killed)
Common to all, as to conditions: 10 µM unless noted

This is part of a sample that, as a whole, favours compounds with a hit. Of some 83,000 tested, about 20% had one in any assay.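 48-hour exposure, single concentration, 96-well plates; percent growth endpoint where 0 means no net growth. Active: below 10.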 A number with no mark means an inactive call. Activity calls are given as the source filed them.

`COc1cc(NC(N)=NCCC(C)(C)c2ccc(C(F)(F)F)cc2)ncc1C#N`: the growth in the assay with NCI-H23 lung is 6.42% (active); with NCI-H226 lung it was 55.5%; in the assay with NCI-H322M lung it was 36.1%; in the assay on HOP-62 NSCLC, 54.5%; in the assay with NCI-H460 lung, 6.06% (active); in the assay on HOP-92 NSCLC, -3.76% (active). Further, the growth in the assay on NCI-H522 lung was 16.8%; in the assay with 786-0 renal, 36%; in the assay with COLO 205 colon it was -83.6% (active); with DU-145 prostate, 39.6%; in the assay with K-562 leukemia, -18.1% (active); with MALME-3M melanoma, -77.9% (active). The growth in the assay on MDA-MB-231 breast was 26%; in the assay on RXF 393 renal, 33.4%; in the assay with SF-268 CNS it was 44.1%; in the assay with SF-295 CNS it was 25.9%; in the assay with SF-539 CNS, 61.1%; in the assay with UACC-257 melanoma it was -0.602% (active). Also, in the assay with M14 melanoma, the growth was -73.7% (active).

Regarding `Cc1nc2c3c(ncn2n1)Oc1c(c(=O)[nH]c2ccccc12)C3c1ccc(Cl)cc1` (stereo unspecified), the growth in the assay on NCI-H23 lung is 103%; in the assay with NCI-H226 lung it was 98%; in the assay on NCI-H322M lung, 100%; in the assay with HOP-62 NSCLC, 87.3%; with NCI-H460 lung, 101%; in the assay with HOP-92 NSCLC it was 74.2%. The growth with NCI-H522 lung is 87.6%; with A549/ATCC NSCLC, 97.4%; in the assay on COLO 205 colon, 107%; in the assay with DU-145 prostate, 112%; with K-562 leukemia, 94.3%; in the assay on MALME-3M melanoma, 105%. Also, the growth in the assay with MDA-MB-231 breast was 87.9%; in the assay with RXF 393 renal it was 113%; in the assay with SF-268 CNS, 85.7%; in the assay on SF-295 CNS, 96.2%; with SF-539 CNS, 93.4%; with UACC-257 melanoma it was 105%. Also, in the assay with M14 melanoma, the growth is 105%.

With `CCOC(=O)CN1/C(=N/c2sc3c(c2C(=O)OCC)CCN(C(=O)OCC)C3)SC(=O)/C1=C\C(=O)OC`, the growth in the assay with NCI-H23 lung was 95.8%; with NCI-H226 lung, 92.2%; in the assay on NCI-H322M lung, 98.4%; with HOP-62 NSCLC, 92.4%; in the assay on NCI-H460 lung, 99.9%; with HOP-92 NSCLC it was 74.5%. Further, the growth in the assay with NCI-H522 lung was 76.4%; in the assay with A549/ATCC NSCLC it was 90.4%; in the assay with COLO 205 colon, 101%; with DU-145 prostate, 104%; in the assay on K-562 leukemia, 64.2%; in the assay with MALME-3M melanoma it was 101%. In addition, the growth in the assay on MDA-MB-231 breast was 89.2%; in the assay on RXF 393 renal, 90.9%; in the assay on SF-268 CNS it was 90.8%; in the assay with SF-295 CNS, 98%; with SF-539 CNS, 93.9%; with UACC-257 melanoma it was 92.8%. In addition, in the assay on M14 melanoma, the growth was 95%.

On to `COc1ccncc1S(=O)(=O)NC(=O)Nc1ccc(Cl)c(Cl)c1`, for which the growth with NCI-H23 lung is 89%; in the assay on NCI-H226 lung, 92.5%; in the assay with NCI-H322M lung it was 95%; in the assay on HOP-62 NSCLC it was 83.9%; with NCI-H460 lung it was 104%; in the assay on HOP-92 NSCLC, 80.7%. Moreover, the growth was 82.5% in the assay with NCI-H522 lung; 94.2% with 786-0 renal; 105% in the assay with COLO 205 colon; 109% in the assay with DU-145 prostate; 77.5% in the assay on K-562 leukemia; 90.1% in the assay with MALME-3M melanoma. The growth is 100% with MDA-MB-231 breast; 79.3% in the assay with RXF 393 renal; 91% in the assay with SF-268 CNS; 85.4% in the assay on SF-295 CNS; 107% in the assay with SF-539 CNS; -32.8% (active) in the assay on UACC-257 melanoma.

`O=C(NNC(=S)Nc1ccccc1)c1cc2ccc1CCc1ccc(cc1)CC2`: the growth is 74.8% with NCI-H23 lung; 78.9% with NCI-H226 lung; 77.7% with NCI-H322M lung; 64.7% in the assay with HOP-62 NSCLC; 36.9% in the assay on NCI-H460 lung; 48.8% with HOP-92 NSCLC. In addition, the growth with NCI-H522 lung was 76%; in the assay with A549/ATCC NSCLC, 59.2%; in the assay on COLO 205 colon it was 77%; in the assay with DU-145 prostate it was 77.5%; with K-562 leukemia, 43.4%; with MALME-3M melanoma it was 74.8%. Further, the growth in the assay on MDA-MB-231 breast is 77.2%; with RXF 393 renal, 83.7%; in the assay on SF-268 CNS, 76.6%; in the assay on SF-295 CNS, 49.5%; in the assay on SF-539 CNS, 82.9%; in the assay on UACC-257 melanoma, 85.8%. Also, the growth in the assay with M14 melanoma was 56%.

With `COc1cccc(/C=C2\Oc3cc(OCCCN4CCCC4)ccc3C2=O)c1OC`, the growth in the assay with NCI-H23 lung is 96.8%; with NCI-H226 lung it was 86%; in the assay with NCI-H322M lung it was 92.8%; with HOP-62 NSCLC, 97.7%; in the assay with NCI-H460 lung, 96.2%; in the assay with HOP-92 NSCLC it was 91.2%. Further, the growth in the assay on NCI-H522 lung was 91.5%; in the assay on 786-0 renal it was 98.5%; with COLO 205 colon, 105%; in the assay on DU-145 prostate, 106%; with K-562 leukemia, 73%; in the assay on MALME-3M melanoma it was 94%. Moreover, the growth is 97.2% in the assay on MDA-MB-231 breast; 93.1% in the assay on RXF 393 renal; 91.9% with SF-268 CNS; 97.4% with SF-295 CNS; 94.6% in the assay on SF-539 CNS; 99.3% in the assay with UACC-257 melanoma. In addition, the growth with M14 melanoma was 91.5%.

On to `CCN(CC)CCOc1ccc(/C(=C(/C)c2ccccc2)c2ccc(OC(C)=O)cc2)cc1`, for which the growth in the assay with NCI-H23 lung was 95.7%; in the assay with NCI-H226 lung it was 105%; in the assay on NCI-H322M lung, 100%; with HOP-62 NSCLC, 106%; with NCI-H460 lung, 107%; in the assay with HOP-92 NSCLC it was 81%. Also, the growth is 102% with NCI-H522 lung; 98.6% in the assay on 786-0 renal; 113% in the assay with COLO 205 colon; 105% in the assay on DU-145 prostate; 87.2% in the assay on K-562 leukemia; 99.1% with MALME-3M melanoma. In addition, the growth was 108% in the assay on MDA-MB-231 breast; 100% in the assay on RXF 393 renal; 93.2% in the assay on SF-268 CNS; 103% in the assay on SF-295 CNS; 101% with SF-539 CNS; 120% in the assay with UACC-257 melanoma. In the assay with M14 melanoma, the growth is 98.3%.

For the compound `CN(CCCCN(C[C@H]1Cc2ncccc2CN1)[C@H]1CCCc2cccnc21)C1CCC(F)(F)CC1`, the growth in the assay on NCI-H23 lung was 107%; in the assay on NCI-H226 lung, 78.4%; in the assay on NCI-H322M lung, 95.5%; in the assay with HOP-62 NSCLC it was 68.2%; in the assay with NCI-H460 lung, 99.5%; in the assay with HOP-92 NSCLC it was 70.5%. The growth in the assay on NCI-H522 lung was 89.6%; in the assay with 786-0 renal it was 82.5%; with COLO 205 colon it was 87.8%; in the assay with DU-145 prostate, 97.9%; with K-562 leukemia it was 72.3%; in the assay on MALME-3M melanoma, 153%. Further, the growth with MDA-MB-231 breast is 65.7%; in the assay on RXF 393 renal, 89.9%; in the assay with SF-268 CNS, 87.8%; with SF-295 CNS it was 96.5%; in the assay with SF-539 CNS, 99.2%; in the assay with UACC-257 melanoma, 89.2%. Further, the growth with M14 melanoma is 101%.
